# Measurements: PubChem BioAssay AID1671190 (National Center for Advancing Translational Sciences (NCATS), 2021)
# Out of some 580,000 compounds screened, about 6,100 (1.1%) were called active. Not shown: some 15% with an inconclusive outcome. The sample as a whole holds a higher share of actives than the screen did. Unmarked numbers belong to inactive results. Calls follow the shape of the dose curve; as a rule, active = well fitted inhibition curve with a large enough effect; inconclusive = small, poorly fitted or top-dose-only effect, or another doubt; inactive = no such curve, though single readings can be large or run the other way.
# Molecular target: Polyunsaturated fatty acid lipoxygenase ALOX12 (Homo sapiens) (UniProt P18054)
# Assay: Primary qHTS assay for inhibitors of human arachidonate 12S-lipoxygenase (ALOX12): Round 2
# Details: purified 12hLO, xylenol orange hydroperoxide absorbance; series mostly up to 108 µM; activity change, negative = inhibition: at the top concentration
# How it was run: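 Purified human 12hLO (150 nM final) in 25 mM Hepes, 0.01% Triton X-100, pH 7.0 was preincubated 15 min at room temperature with compound. Then 40 uM arachidonic acid was added, 30 min. Hydroperoxide was read by Fe-XO absorbance ratio 573/405 nm.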
# % is scaled to controls: 0 for no effect and ±100 for the full control effect; potency is read from the fitted curve at half-maximal effect.
# Sequence of Polyunsaturated fatty acid lipoxygenase ALOX12 (Homo sapiens) (P18054 whole entry, looked up): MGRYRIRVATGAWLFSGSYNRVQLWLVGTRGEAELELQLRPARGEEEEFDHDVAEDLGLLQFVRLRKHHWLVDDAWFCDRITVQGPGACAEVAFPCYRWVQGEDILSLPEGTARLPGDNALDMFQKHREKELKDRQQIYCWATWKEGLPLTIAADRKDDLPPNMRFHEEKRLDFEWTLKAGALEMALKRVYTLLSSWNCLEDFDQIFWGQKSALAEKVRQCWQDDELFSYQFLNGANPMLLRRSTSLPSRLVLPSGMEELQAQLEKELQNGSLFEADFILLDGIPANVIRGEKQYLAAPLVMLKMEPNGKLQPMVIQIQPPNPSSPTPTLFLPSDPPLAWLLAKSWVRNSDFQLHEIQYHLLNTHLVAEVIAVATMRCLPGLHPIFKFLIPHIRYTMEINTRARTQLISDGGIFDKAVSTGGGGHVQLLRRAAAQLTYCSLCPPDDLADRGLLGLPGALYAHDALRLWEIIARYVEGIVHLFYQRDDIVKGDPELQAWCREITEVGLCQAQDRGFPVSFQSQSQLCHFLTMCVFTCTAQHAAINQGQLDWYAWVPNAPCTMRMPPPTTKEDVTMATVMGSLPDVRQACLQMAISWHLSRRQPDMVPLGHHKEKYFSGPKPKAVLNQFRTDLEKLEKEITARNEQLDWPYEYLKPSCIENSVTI
SMILES,Potency,"activity change, negative = inhibition"
O=[N+]([O-])c1ccccc1N/N=C1\CCc2ccccc21,–,0.0102%
CC(Sc1ccccn1)C(=O)Nc1cccc(Cl)c1 (stereo not drawn),–,-37.3%
Cc1ccc(S(=O)(=O)N2CCCC(C(=O)O)C2)cc1F (stereo not drawn),–,-9.4%
O=C(CCNC(=O)N1CCN(C(=O)c2cc3ccccc3[nH]2)CC1)NCc1ccccn1,–,8.38%
COc1ccc(S(=O)(=O)Nc2nc3ccccc3nc2Nc2cccc(C)c2)cc1,–,0.128%
C=CC(=O)c1ccc2ccccc2c1,17.8 µM (active),–
C/C(=N\NC(=O)Cc1ccccc1[N+](=O)[O-])c1cccnc1,–,434%
Cc1ccc(C2CC(=O)C3=C(C2)OC(N)=C(C#N)C32C(=O)Nc3ccccc32)cc1 (stereo not drawn),–,6.42%
O=C(Nc1ccc(S(=O)(=O)Nc2ncccn2)cc1)c1cncc(Br)c1,–,-19.6%
Cc1ccc(C(NC(=O)C2CCN(CCOc3ccc(Cl)cc3Cl)CC2)c2ccccn2)cc1 (stereo not drawn),56.2 µM (active),–
Cc1ccc(NC(=O)c2cccc(CS(C)=O)c2)c(C)c1 (stereo not drawn),–,1.34%
N#CC1=C(N)OC2=C(C(=O)CC(c3ccccc3)C2)C1c1cccs1 (stereo not drawn),11.2 µM (active),–
Cc1cccc(NC(=O)CSc2nc(-c3ccco3)cc(C(F)(F)F)n2)c1C,–,-12.8%
O=C(NCc1ccccc1)c1cc(-c2cccc(Cl)c2)on1,–,-22%
c1ccc(CN2CCc3c(sc4c3c(N3CCOCC3)nc3nnnn34)C2)cc1,–,-7.17%
CCOC(=O)CSc1nnc(NC(=O)C2CC(=O)N(c3ccc(F)cc3)C2)s1 (stereo not drawn),39.8 µM (active),–
CCCCCCc1ccc(/C(C)=C\C(=O)O)cc1,–,-0.714%
Cc1ccc(C(=O)NC(C)C)c(Cl)c1,–,25.9%
Cc1nc2sc(C(=O)OCC(=O)Nc3cccc(C(F)(F)F)c3)c(C)c2c(=O)[nH]1,–,-13.1%
N#Cc1cccc(-c2ccc3ncnc(NCc4cccs4)c3c2)c1,50.1 µM (active),–
CCCCc1nc2sc(C(=O)OCC)c(N)c2c2c1COC(C)(C)C2,–,10.5%
COc1ccccc1C(=O)OCc1ccc(F)cc1,–,1.27%
Cc1nc2cc(NC(=O)C3CC(=O)N(CC4CC4)C3)ccc2o1 (stereo not drawn),–,0.248%
Cc1ccc(-c2cn3nc(N4CCCC(C(=O)NCCc5cccs5)C4)sc3n2)cc1 (stereo not drawn),–,-18.5%
COc1ccc(C2NC(=O)C(=O)/C2=C(\O)c2ccc(Cl)cc2)cc1OC (stereo not drawn),28.2 µM (active),–
O=C(CCN1C(=O)c2ccccc2S1(=O)=O)Nc1ccc(S(=O)(=O)N2CCCC2)cc1,–,-55.7%
COc1cc(=O)n(-c2ccc(C)cc2)nc1C(=O)Nc1cccc(Cl)c1C,–,4.75%

SMILES,Potency,"activity change, negative = inhibition"
COc1ccc(CN2CCN(Cc3cccnc3)CC2)cc1OCc1ccccc1,0.708 µM (active),–
CN(Cc1ccco1)c1cc(-c2ccccc2C(F)(F)F)ncn1,–,-17.5%
CCC(=C/c1sc2ccc3ccccc3c2[n+]1C)/C=C1\Sc2ccc3ccccc3c2N1C,39.8 µM (active),–
COc1ccc(C2C3=C(CCCC3=O)N(CC(=O)O)C3=C2C(=O)CCC3)cc1,10 µM (active),–
Cc1oc(-c2ccccc2)nc1CC(=O)N(C)CC(=O)Nc1cccc2ccccc12,–,-14.7%
COc1ccc(-c2noc([C@@H](C)NCc3ccc(F)cc3)c2C(=O)O)cc1,–,-18.2% [at 176 µM]
N#Cc1c(-c2cccs2)nc(SCC(=O)c2ccc(Br)cc2)[nH]c1=O,7.08 µM (active),–
CCOC(=O)c1cc(NCc2c(Cl)cccc2Cl)ccc1N1CCOCC1,–,2.88%
CCN(CC)S(=O)(=O)c1ccc(Sc2nnc(C)s2)nc1,–,35.8%
O=C(NN=Cc1ccco1)C(=O)Nc1ccc(Cl)c([N+](=O)[O-])c1,–,20.7%
Cc1[nH]c2ccccc2c1C=O,–,8.16%
CC(=O)Nc1ccc(Cl)c(-c2nc3cc(C)ccc3o2)c1,–,3.99%
Cc1nccn1-c1ccc(NC(=O)[C@H]2O[C@@H](n3ccc(=O)[nH]c3=O)[C@H](O)[C@@H]2O)cc1,–,-15.6%
CCc1ccc(C(=O)Nc2ccccc2C#N)s1,–,-101%
OCCCNC(=S)Nc1ccccc1F,–,0.703%
CC(=O)c1c(N2CCN(c3ccc(F)cc3)CC2)nc(=S)n(-c2ccccc2)c1C,44.7 µM (active),–
CCOC(=O)C1=C(C)NC(=O)NC1c1ccc(C(=O)OC)cc1 (stereo not drawn),–,7.06%
CCCc1noc(CN2CCN(c3cc(C)nc(C(C)C)n3)CC2)n1,–,6.23%
CCOc1cccc(/C=N/N2C(=O)CSC2=S)c1O,31.6 µM (active),–
O=C1CC(NCc2ccoc2)CN1CCc1cccc(Cl)c1 (stereo not drawn),–,38.5%
CCCn1c(=O)c2c(C(F)(F)F)cc(-c3cccs3)nc2n(CCC)c1=O,–,-9.97%
CCN(CC(=O)NC(=O)NCC(C)C)C1CC1,–,19.4%
CC(C)OCC(=O)N1CCN(c2nc(-c3ccccc3)nc3c2CCC3)CC1,–,1.77%
COc1ccccc1CN(C)C(=O)NCc1ccc(S(=O)(=O)N2CCCCC2)cc1,–,-8.8%
CC1CC(=O)Nc2ccccc2N1S(=O)(=O)c1cccs1 (stereo not drawn),–,148%
CCC(=O)N1c2ccccc2NC2=C(C(=O)CC(C)(C)C2)C1c1cc(OC)ccc1OC (stereo not drawn),–,9.28%
